IL1B secr inh: inhibitors of inflammasome signaling (IL-1 beta secretion); THP-1 LPS/ATP IL-1B secretion, AlphaLISA, 16 h; stronger effect = lower value; activity change, % at 57.5 µM; hit rate 4.7% among 360,000; AID 743279; in the data active = activity change below about -50%; inconclusive = mostly about -30% to -49%
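THP-1 cells pretreated 1 hr with compounds (up to 57.5 uM final), then stimulated with LPS (250 ng/mL final) plus ATP (1.25 mM final); secreted IL-1B measured by AlphaLISA after 16 hr, decreased signal indicating inhibition.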
HT1080-NT tox: kills 2HG-producing HT-1080-NT fibrosarcoma cells; HT-1080-NT fibrosarcoma viability, CellTiter-Glo ATP luminescence, 48 h; Potency, µM (series often up to 46.1 µM), for the others: top-dose activity, negative = less viability, most hits filed as cytotoxic; hit rate 1.6% among 360,000; AID 686970;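 also: NT is the 2HG producing partner of a matched IDH1 knockdown line; potency is read from the fitted curve at half-maximal effect; 0% = DMSO-treated cells and -100% = media-only wells without cells; nearly all actives have a fitted effect of over 55% in size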
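Toxicity toward the 2HG-producing NT line was scored as %Activity, normalised to DMSO and no-cell wells, from CellTiter-Glo luminescence after 48 hours' treatment.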
TDP1 cell CPT: DT40-hTDP1 cell growth loss with CPT; chicken DT40 Tdp1-/-;hTDP1 cells + 20 nM CPT, ATP luminescence, 48 h; Potency, µM (titrated, usually from 46.2 µM), for the others: top-dose activity change, negative = growth inhibition, usual class: inhibitors; hit rate 12% among 420,000; also: potency is read from the fitted curve at half-maximal effect; nearly all actives have a fitted effect of over 55% in size
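Chicken DT40 Tdp1-/- cells stably complemented with human TDP1 were seeded at 400 cells/well in medium containing 20 nM camptothecin, exposed to pin-transferred compounds, and grown at 37 °C for at least 48 hr. Viability was read as ATP luminescence.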
ELG1 repair inh: inhibitors of ELG1-dependent DNA repair in HEK293T cells. hit rate 2.3% among 330,000. Potency, µM (highest dose often 46.1 µM), for the others: at the highest dose activity change, negative = inhibition, usual class: inhibitors. HEK293T ELG1-luciferase reporter, luminescence, 16 h; DNA damage induced by 5-fluorouridine; also: potency is read from the fitted curve at half-maximal effect; nearly all actives have a fitted effect of over 55% in size
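DMSO vehicle served as the neutral condition. Each well held 2,000 cells given 5-fluorouridine plus compound; after 16 hr at 37 °C/5% CO2, ONE-Glo was added and luciferase measured 30 min later.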
HT1080 IDH1KD tx: kills HT-1080 cells with IDH1 knockdown; Potency, µM (doses to about 46.1 µM), without a hit: at the top dose activity, negative = toxicity, hits mostly cytotoxic; hit rate 2% among 360,000; AID 686971; HT-1080 IDH1 knockdown viability, ATP luminescence, 48 h;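 also: potency is read from the fitted curve at half-maximal effect; 0% = DMSO wells and -100% = cell-free medium wells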
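% activity derives from luminescence (CellTiter-Glo), normalised to DMSO and no-cell wells. HT-1080-IDH1KD cells, 750/well, had 48 h compound exposure at 37 °C.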
DT40 TDP1 no CPT: qHTS for Inhibitors of human tyrosyl-DNA phosphodiesterase 1 (TDP1): qHTS in cells in absence of CPT. hit rate 15% among 420,000. DT40 Tdp1-/- hTDP1 cells, no CPT, ATP luminescence, 48 h. Potency, µM (highest dose often 46.2 µM), for the others: at the top dose activity change, negative = growth inhibition, hits mostly inhibitors. AID 686978, 2013; also: potency is read from the fitted curve at half-maximal effect; nearly all actives have a fitted effect of over 55% in size
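A cellular qHTS used chicken DT40 cells lacking endogenous Tdp1 but carrying stably transfected human TDP1. Compounds were applied without camptothecin, and cell growth kinetics were judged by ATP-dependent luminescence after ≥48 hr.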
An asterisk follows results filed as active. Shown are actives, neighbours in structure and some others; about 19% of the full set was active somewhere. Unless noted, calls follow the shape of the dose curve; as a rule, active = well fitted curve in the direction sought with a large enough effect; inconclusive = small, poorly fitted or top-dose-only effect, or another doubt; inactive = no such curve, though single readings can be large; an effect the other way counts as inactive or inconclusive. Unless noted, % is scaled to controls: 0 for no effect and ±100 for the full control effect.

What do the screens show for `O=C1CC(c2ccccc2)Cc2[nH]c(=O)c(-c3nc(-c4cccc(Cl)c4)cs3)cc21` (stereo not given)?
TDP1 cell CPT: 5.17µM*; DT40 TDP1 no CPT: 5.17µM*

What do the screens show for `Cc1ccc(S(=O)(=O)N2CCC(C(=O)NCCN3CCOCC3)CC2)cc1`?
IL1B secr inh: -3.3; HT1080-NT tox: -2.4%; TDP1 cell CPT: -0.9%; HT1080 IDH1KD tx: 0.2%; DT40 TDP1 no CPT: -7.8%

How did O=C(Oc1ccccc1)N1CCC2(CCCN(c3ncccn3)C2)CC1 do in these assays?
TDP1 cell CPT: -24.5%; DT40 TDP1 no CPT: 18.4µM*

What do the screens show for `COc1ccccc1Nc1nc(N)nc(-c2oc3ccccc3c2C)n1`?
IL1B secr inh: -19.3; HT1080-NT tox: -2.1%; TDP1 cell CPT: 8.2µM*; ELG1 repair inh: 10.9%; HT1080 IDH1KD tx: -8.2%; DT40 TDP1 no CPT: inconclusive

What do the screens show for `CCc1ccccc1NC(=O)NCc1ccc2c(c1)CCN2C(=O)c1ccccc1`?
TDP1 cell CPT: inconclusive; DT40 TDP1 no CPT: 23.1µM*

Results for CCOc1ccc(NC(=O)CN2C(=O)CSc3ccc(S(=O)(=O)N4CCCC4)cc32)cc1 ?
IL1B secr inh: inconclusive; HT1080-NT tox: -0.9%; TDP1 cell CPT: inconclusive; ELG1 repair inh: -1.1%; HT1080 IDH1KD tx: 1.9%; DT40 TDP1 no CPT: inconclusive

Results for O=C(O)c1ccc(NC(=O)c2ccccc2NC(=O)c2ccccc2Br)cc1 ?
IL1B secr inh: 19.1; HT1080-NT tox: 13.8%; TDP1 cell CPT: 3.2%; ELG1 repair inh: 7.9%; HT1080 IDH1KD tx: -10.5%; DT40 TDP1 no CPT: 4.1%

Results for Cc1noc(C)c1C(=O)N1CCC(C(=O)c2ccccc2)CC1 ?
IL1B secr inh: 3.8; HT1080-NT tox: inconclusive; TDP1 cell CPT: 3.5%; ELG1 repair inh: -23.6%; HT1080 IDH1KD tx: 12.8%; DT40 TDP1 no CPT: -6.3%

Results for COc1ccccc1CCC(=O)O ?
TDP1 cell CPT: -9.5%; DT40 TDP1 no CPT: -1.4%

Results for COc1ccc(Cn2c(C)ccc2C)cc1 ?
IL1B secr inh: inconclusive; HT1080-NT tox: -2.1%; TDP1 cell CPT: -1.9%; ELG1 repair inh: -16.5%; HT1080 IDH1KD tx: -1.3%; DT40 TDP1 no CPT: -10.2%

What do the screens show for `CCC1=Nc2cc(C(=O)NCCN3CCOCC3)ccc2Sc2ccccc21`?
IL1B secr inh: -12.0; HT1080-NT tox: -0.1%; TDP1 cell CPT: -3.4%; ELG1 repair inh: 5.1%; HT1080 IDH1KD tx: -4.4%; DT40 TDP1 no CPT: -1.6%

Results for Cc1cc(C)cc(NC(=O)C(Cc2ccccc2)N2Cc3ccccc3C2=O)c1 (stereo not given) ?
TDP1 cell CPT: -17.6%; DT40 TDP1 no CPT: inconclusive

What do the screens show for `CC(=O)c1cnc2nc(SCc3ccccc3)nn2c1C`?
IL1B secr inh: -23.0; HT1080-NT tox: 13.1%; TDP1 cell CPT: 5.4%; ELG1 repair inh: inconclusive; HT1080 IDH1KD tx: 12.2%; DT40 TDP1 no CPT: 9.6%

How did O=C(N/N=C/C=C/c1ccccc1)c1n[nH]c2c1CCC2 do in these assays?
IL1B secr inh: 68.1; HT1080-NT tox: 1.84µM*; TDP1 cell CPT: 1.64µM*; ELG1 repair inh: inconclusive; HT1080 IDH1KD tx: 1.3µM*; DT40 TDP1 no CPT: 0.82µM*

What do the screens show for `CC(=O)c1ccc(N2C(=O)N(Cc3ccccc3C#N)c3ccccc3S2(=O)=O)cc1`?
TDP1 cell CPT: 16.4µM*; DT40 TDP1 no CPT: inconclusive

How did CCC1(C2C=COC=C2)NC(=O)NC1=O (stereo not given) do in these assays?
IL1B secr inh: 10.3; HT1080-NT tox: 15.9%; TDP1 cell CPT: 0.5%; HT1080 IDH1KD tx: 11.2%; DT40 TDP1 no CPT: 1.4%

How did Cc1ccccc1CN1C(=O)CSCC1(C)C(=O)NC(C)C (stereo not given) do in these assays?
IL1B secr inh: -6.7; HT1080-NT tox: 5.6%; TDP1 cell CPT: 22.7%; HT1080 IDH1KD tx: 0.0%; DT40 TDP1 no CPT: 20.3%

What do the screens show for `O=C1c2ccccc2NC(c2cccc([N+](=O)[O-])c2)N1O` (stereo not given)?
IL1B secr inh: 18.9; HT1080-NT tox: inconclusive; TDP1 cell CPT: 20.6µM*; ELG1 repair inh: inconclusive; HT1080 IDH1KD tx: -11.7%; DT40 TDP1 no CPT: inconclusive

Results for O=C(Nc1ccc(Br)cc1F)c1cnn2c1NC(=C1CC1)C=C2C(F)F ?
TDP1 cell CPT: -15.2%; DT40 TDP1 no CPT: -13.9%

What do the screens show for `CC(=O)c1cccc(OCCCOc2cccc3cccnc23)c1`?
IL1B secr inh: -23.1; HT1080-NT tox: -19.0%; TDP1 cell CPT: inconclusive; ELG1 repair inh: 6.8%; HT1080 IDH1KD tx: -0.8%; DT40 TDP1 no CPT: 16.4µM*

How did Cc1cc(C(=O)Nc2cnn(Cc3ccc(Cl)cc3Cl)c2)no1 do in these assays?
IL1B secr inh: 1.3; HT1080-NT tox: -13.4%; TDP1 cell CPT: -21.2%; ELG1 repair inh: -5.3%; HT1080 IDH1KD tx: -28.9%; DT40 TDP1 no CPT: -23.9%

How did Cc1ccccc1OCC(=O)NCc1ccccc1 do in these assays?
IL1B secr inh: 0.7; HT1080-NT tox: 4.3%; TDP1 cell CPT: -0.8%; ELG1 repair inh: 27.9%; HT1080 IDH1KD tx: 13.1%; DT40 TDP1 no CPT: 5.4%

Results for O=C(NCCO)/C(=C\c1ccc(Br)cc1)NC(=O)c1cccs1 ?
IL1B secr inh: 33.7; HT1080-NT tox: 10.3%; TDP1 cell CPT: 4.1%; ELG1 repair inh: 6.5%; HT1080 IDH1KD tx: 2.3%; DT40 TDP1 no CPT: -8.2%

How did N#Cc1cc(-c2ccccc2)[nH]c1-c1nccc2ccccc12 do in these assays?
IL1B secr inh: -18.1; HT1080-NT tox: -5.1%; TDP1 cell CPT: inconclusive; ELG1 repair inh: 9.2µM*; HT1080 IDH1KD tx: -13.9%; DT40 TDP1 no CPT: inconclusive

What do the screens show for `CC(C)(C)OC(=O)N1CCC[C@H]1C(=O)N/N=C/c1ccc2ncccc2c1`?
IL1B secr inh: -17.4; HT1080-NT tox: 13.3%; TDP1 cell CPT: 4.3%; ELG1 repair inh: 0.0%; HT1080 IDH1KD tx: 5.8%; DT40 TDP1 no CPT: -3.5%

How did Cc1cccnc1CNC(=O)C1(C)CCCN1CC(C)C (stereo not given) do in these assays?
IL1B secr inh: 52.5; HT1080-NT tox: 24.1%; TDP1 cell CPT: 14.6µM*; HT1080 IDH1KD tx: 25.9%; DT40 TDP1 no CPT: 14.6µM*

Results for Cc1ccc(S(=O)(=O)ON2C(=O)c3ccccc3C2=O)c(C)c1 ?
IL1B secr inh: -78.1*; HT1080-NT tox: inconclusive; TDP1 cell CPT: 0.82µM*; ELG1 repair inh: -21.7%; HT1080 IDH1KD tx: inconclusive; DT40 TDP1 no CPT: 1.03µM*

Bioassay records from PubChem.
